Here are results for eight compounds from publication PMC5540273 (PLoS ONE, 2017).

Each structure is given as a SMILES string.

Holding throughout (conditions): concentration: 1 μM, replicates: in singlicate; n = 1
For assay [1], the system named is PRKCQ.
The subject of assay [2] is PRKD1.
Assay [3] has as its system PRKD2.
In assay [4] the test system is PRKD3.
Assay [5] deals with PRKG1.
Assay [6] relates to PRKG2.
Assay [7] concerns T1, PRKR.
T1 construct: gene EIF2AK2

The subject of assay [8] is PRKX.
In assay [9] the test system is PRP4.
For assay [10], the system named is T2, PYK2.
T2 construct: gene PTK2B

Assay [11] deals with QSK.
For assay [12], the system named is RAF1.
The subject of assay [13] is RET.
Assay [14] concerns RIOK1.
Assay [15] has as its system RIOK2.
Assay [16] relates to RIOK3.
Assay [17] relates to RIPK1.
Assay [18] deals with RIPK2.
Assay [19] deals with RIPK4.
In assay [20] the test system is RIPK5.
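Note: KINOMEscan kinase panel screen.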

As for `Cc1csc(-c2nc(Nc3ccncc3)c3ccccc3n2)n1` [GW869640], the “%Inh” value in [1] was found to be 5%; in [2], 69%; in assay [3], 78%; in assay [4], 71%; in [5], 2%; in assay [6], 12%. The “%Inh” value is reported as 33% in assay [7]; 0% in assay [8]; 0% in assay [9]; 0% in assay [10]; 35% in [11]; 0% in assay [12]. Besides, the “%Inh” value in assay [13] is 0%; in assay [14], 38%; in [15], 39%; in [16] it was 1%; in assay [17], 0%; in assay [18], 52%. The “%Inh” value worked out at 44% in [19] and 34% in [20].
Regarding `COc1ccccc1CNC(=O)c1cc(C(=O)c2ccccc2C)c[nH]1` [GSK364507], the “%Inh” value in assay [1] was determined as 0%; in assay [2], 9%; in assay [3], 1%; in assay [4] it was 5%; in [5], 1%; in assay [6] it was 2%. The “%Inh” value was 0% in [7]; 7% in assay [8]; 23% in assay [9]; 7% in assay [10]; 8% in assay [11]; 25% in [12]. The “%Inh” value in [13] is 14%; in assay [14] it was 30%; in [15], 0%; in assay [16], 1%; in [17], 0%; in [18] it was 9%. For the same compound, the “%Inh” value in assay [19] came out at 19%; in [20], 0%.
Turning to `Fc1cc(Cl)ccc1Nc1ccnc2cc(I)ccc12` [GW551191], the “%Inh” value in assay [1] came to 18%; in [2], 1%; in assay [3], 0%; in assay [4], 0%; in assay [5], 5%; in assay [6], 0%. For the same compound, the “%Inh” value was 0% in assay [7]; 0% in assay [8]; 13% in assay [9]; 1% in assay [10]; 37% in [11]; 10% in assay [12]. Also, the “%Inh” value turned out to be 53% in [13]; 31% in [14]; 0% in assay [15]; 19% in assay [16]; 0% in assay [17]; 67% in assay [18]. The “%Inh” value is recorded as 12% in assay [19] and 0% in [20].
As for `O=C(Nc1n[nH]c2cc(-c3cccc(F)c3F)ccc12)C1CC1` [SB-733894], the “%Inh” value in assay [1] is 19%; in assay [2], 0%; in assay [3] it was 0%; in assay [4], 0%; in assay [5], 0%; in [6], 0%. Further, the “%Inh” value is 3% in [7]; 0% in assay [8]; 4% in assay [9]; 0% in assay [10]; 26% in assay [11]; 12% in [12]. For the same compound, the “%Inh” value in assay [13] is on record as 0%; in assay [14], 47%; in assay [15] it was 0%; in [16], 52%; in assay [17] it was 72%; in [18] it was 0%. In addition, the “%Inh” value in [19] was 18%; in assay [20] it was 31%.
For the compound `COc1ccc(C2=C(Nc3cccc(C(=O)O)c3)C(=O)NC2=O)cc1` [SB-390765], the “%Inh” value in assay [1] worked out at 12%; in [2], 0%; in [3] it was 0%; in [4] it was 0%; in assay [5], 0%; in [6] it was 0%. For the same compound, the “%Inh” value stood at 11% in assay [7]; 0% in assay [8]; 0% in assay [9]; 17% in assay [10]; 27% in [11]; 11% in assay [12]. Also, the “%Inh” value in [13] amounted to 3%; in assay [14] it was 13%; in assay [15], 18%; in [16], 0%; in assay [17] it was 0%; in assay [18] it was 0%. The “%Inh” value in [19] is reported as 18%; in [20] it was 31%.
Take `Cn1ccc2ncnc(Oc3ccc(NC(=O)Nc4ccccc4)cc3)c21`: the “%Inh” value is 13% in assay [1]; 0% in assay [2]; 2% in [3]; 0% in assay [4]; 7% in assay [5]; 31% in assay [6]. The “%Inh” value in [7], in assay [8], in assay [9], in [10], in assay [11] and in assay [12] was 0% throughout. Further, the “%Inh” value in [13] turned out to be 17%; in assay [14], 19%; in assay [15], 12%; in assay [16] it was 29%; in [17], 5%; in assay [18] it was 26%. The “%Inh” value in [19] and in assay [20] was 0% throughout.
Turning to `COc1cccc(-c2cc(-c3c[nH]nc3-c3ccccn3)ccn2)c1` [GW680338], the “%Inh” value in [1] stood at 2%; in [2] it was 62%; in [3], 47%; in assay [4], 34%; in [5], 6%; in [6], 0%. Further, the “%Inh” value was 0% in [7]; 0% in assay [8]; 26% in assay [9]; 0% in [10]; 17% in assay [11]; 25% in [12]. The “%Inh” value in assay [13] came to 21%; in [14], 1%; in assay [15], 3%; in assay [16], 91.4%; in assay [17] it was 19%; in assay [18] it was 27%. In addition, the entries for the “%Inh” value in [19] and in assay [20] were 0% and 5%, respectively.
Take `COc1ccc(Nc2nccc(NCCNC(=O)Nc3ccccc3F)n2)cc1` [GSK1379901]: the “%Inh” value in assay [1] is listed as 0%; in assay [2], 0%; in assay [3], 83%; in assay [4], 0%; in assay [5], 8%; in assay [6], 0%. Moreover, the “%Inh” value was 1% in [7]; 5% in [8]; 14% in assay [9]; 8% in assay [10]; 3% in assay [11]; 20% in assay [12]. The “%Inh” value in assay [13] was 17%; in assay [14] it was 40%; in [15], 0%; in assay [16], 39%; in assay [17] it was 33%; in assay [18] it was 22%. For the same compound, the “%Inh” value is 11% in assay [19] and 6% in assay [20].
